Reference: PubChem BioAssay AID1159580 (chemical genetic matrix, 2015)
Values joined by “and” are separate entries in the source; they are usually repeats but may differ in a detail not shown here. Equal values may be shown once. About 2,000 (36%) of roughly 5,500 compounds were called active. Roughly 18% stayed inconclusive and do not appear here. No stated cut-off is given here; in the data, active means normalized growth mostly below about 0.91 (no sharp cut-off); inconclusive means no clear call, values can overlap the other calls; inactive means mostly above about 0.92. Some of the results follow.

Test: chemical genetic growth profiling, strain panel (AID 1159580);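 further: tested at 20 µM; growth read once vehicle control cultures reached saturation at 30 °C; 1 = growth at the plate median or of vehicle wells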
Details: S. cerevisiae deletion strains, growth OD

Measured: normalized growth

O=c1oc2c(O)c(O)cc3c(=O)oc4c(O)c(O)cc1c4c23
active: locus YAL013W, strain DEP1, stronger effect = lower value 0.55 | locus YAL021C, strain ccr4, stronger effect = lower value 0.352 | locus YAL026C, strain drs2, stronger effect = lower value 0.545 | locus YAL030W, strain snc1, stronger effect = lower value 0.817 | locus YBL061C, strain skt5, stronger effect = lower value 0.591 | locus YBR009C, strain hhf1, stronger effect = lower value 0.754 | locus YBR023C, strain chs3, stronger effect = lower value 0.533 | locus YBR229C, strain ROT2, stronger effect = lower value 0.903 | locus YBR231C, strain swc5, stronger effect = lower value 0.53 | locus YBR279W, strain paf1, stronger effect = lower value 0.699 | locus YCL011C, strain gbp2, stronger effect = lower value 0.745 | locus YCL016C, strain dcc1, stronger effect = lower value 0.722 | locus YCL029C, strain bik1, stronger effect = lower value 0.502 | locus YCL061C, strain MRC1, stronger effect = lower value 0.84 | locus YCL069W, strain vba3, stronger effect = lower value 0.855 | locus YCR088W, strain abp1, stronger effect = lower value 0.895 | locus YDL035C, strain GPR1, stronger effect = lower value 0.681 | locus YDL040C, strain nat1, stronger effect = lower value 0.868 | locus YDL074C, strain BRE1, stronger effect = lower value 0.541 | locus YDL101C, strain DUN1, stronger effect = lower value 0.598 | locus YDL185W, strain tfp1, stronger effect = lower value 0.835 | locus YDL192W, strain arf1, stronger effect = lower value 0.558 | locus YDR069C, strain doa4, stronger effect = lower value 0.521 | locus YDR101C, strain arx1, stronger effect = lower value 0.749 | locus YDR137W, strain rgp1, stronger effect = lower value 0.496 | locus YDR150W, strain NUM1, stronger effect = lower value 0.778 | locus YDR159W, strain sac3, stronger effect = lower value 0.738 | locus YDR162C, strain NBP2, stronger effect = lower value 0.661 | locus YDR297W, strain sur2, stronger effect = lower value 0.746 | locus YDR318W, strain mcm21, stronger effect = lower value 0.651 | locus YDR334W, strain swr1, stronger effect = lower value 0.574 | locus YDR335W, strain msn5, stronger effect = lower value 0.784 | locus YDR388W, stronger effect = lower value 0.538 | locus YDR392W, strain spt3, stronger effect = lower value 0.695 | locus YDR502C, strain sam2, stronger effect = lower value 0.561 | locus YEL003W, strain gim4, stronger effect = lower value 0.697 | locus YEL037C, strain rad23, stronger effect = lower value 0.767 | locus YEL061C, strain CIN8, stronger effect = lower value 0.753 | locus YER015W, strain faa2, stronger effect = lower value 0.583 | locus YER016W, strain bim1, stronger effect = lower value 0.818 | locus YER111C, strain swi4, stronger effect = lower value 0.436 | locus YER155C, strain BEM2 (second series), stronger effect = lower value 0.745 | locus YER155C, strain BEM2, stronger effect = lower value 0.74 | locus YER167W, strain BCK2, stronger effect = lower value 0.799 | locus YFR010W, strain ubp6, stronger effect = lower value 0.713 | locus YGL086W, strain mad1, stronger effect = lower value 0.583 | locus YGL167C, strain pmr1, stronger effect = lower value 0.653 | locus YGL173C, strain kem1, stronger effect = lower value 0.417 | locus YGL248W, strain PDE1, stronger effect = lower value 0.649 | locus YGL253W, strain hxk2, stronger effect = lower value 0.768 | locus YGR078C, strain PAC10, stronger effect = lower value 0.616 | locus YGR135W, strain pre9, stronger effect = lower value 0.559 | locus YGR252W, strain gcn5, stronger effect = lower value 0.588 | locus YHR013C, strain ard1, stronger effect = lower value 0.563 | locus YHR027C, strain rpn1, stronger effect = lower value 0.539 | locus YHR079C, strain IRE1 (second series), stronger effect = lower value 0.824 | locus YHR129C, strain ARP1, stronger effect = lower value 0.603 | locus YHR142W, strain chs7, stronger effect = lower value 0.563 | locus YHR200W, strain rpn10, stronger effect = lower value 0.712 | locus YIL066C, strain RNR3, stronger effect = lower value 0.669 | locus YIL073C, strain SPO22, stronger effect = lower value 0.546 | locus YIR030C, strain dcg1, stronger effect = lower value 0.776 | locus YJL092W, strain hpr5, stronger effect = lower value 0.861 | locus YJL095W, strain BCK1 (second series), stronger effect = lower value 0.675 | locus YJL134W, strain LCB3, stronger effect = lower value 0.823 | locus YJL154C, strain vps35, stronger effect = lower value 0.864 | locus YJL164C, strain tpk1, stronger effect = lower value 0.679 | locus YJL166W, strain qcr8, stronger effect = lower value 0.73 | locus YJL168C, strain set2, stronger effect = lower value 0.898 | locus YJL187C, strain SWE1 (second series), stronger effect = lower value 0.493 | locus YJL187C, strain SWE1, stronger effect = lower value 0.742 | locus YJR043C, strain POL32, stronger effect = lower value 0.596
inactive: locus YBR021W, strain FUR4, stronger effect = lower value 0.907 | locus YBR171W, strain sec66, stronger effect = lower value 0.938 | locus YDL005C, strain med2, stronger effect = lower value 0.986 | locus YDR001C, strain nth1, stronger effect = lower value 0.96 | locus YDR195W, strain ref2 0.876 | locus YEL061C, strain CIN8 (second series), stronger effect = lower value 0.917 | locus YER110C, stronger effect = lower value 0.971 | locus YGL078C, strain dbp3, stronger effect = lower value 0.976 | locus YGL227W, strain vid30, stronger effect = lower value 1 | locus YGL240W, strain doc1, stronger effect = lower value 0.923 | locus YHR079C, strain IRE1, stronger effect = lower value 0.978 | locus YHR094C, strain hxt1, stronger effect = lower value 0.964 | locus YIL125W, strain kgd1, stronger effect = lower value 0.956 | locus YJL115W, strain asf1, stronger effect = lower value 0.912 | locus YJL129C, strain trk1, stronger effect = lower value 0.898 | locus YJR066W, strain TOR1, stronger effect = lower value 0.974
0.41 (active) and 0.994 (inactive): locus YHR030C, strain SLT2, stronger effect = lower value
0.28 (active) and 0.983 (inactive): locus YJL095W, strain BCK1, stronger effect = lower value
